Source: PubChem BioAssay (National Center for Advancing Translational Sciences (NCATS))
Shown are actives, neighbours in structure and some others; about 18% of the full set was active somewhere.
TDP1 block = inhibitors of human tyrosyl-DNA phosphodiesterase TDP1; 350,000 compounds, 0.28% hits; AID 485290; recombinant TDP1, AlphaScreen DNA substrate cleavage; Potency, µM (titrated, usually from 130 µM), hits mostly inhibitors; further: nearly all actives have a fitted effect of over 40% in size
Target sequence (Q9NUW8 whole entry, looked up): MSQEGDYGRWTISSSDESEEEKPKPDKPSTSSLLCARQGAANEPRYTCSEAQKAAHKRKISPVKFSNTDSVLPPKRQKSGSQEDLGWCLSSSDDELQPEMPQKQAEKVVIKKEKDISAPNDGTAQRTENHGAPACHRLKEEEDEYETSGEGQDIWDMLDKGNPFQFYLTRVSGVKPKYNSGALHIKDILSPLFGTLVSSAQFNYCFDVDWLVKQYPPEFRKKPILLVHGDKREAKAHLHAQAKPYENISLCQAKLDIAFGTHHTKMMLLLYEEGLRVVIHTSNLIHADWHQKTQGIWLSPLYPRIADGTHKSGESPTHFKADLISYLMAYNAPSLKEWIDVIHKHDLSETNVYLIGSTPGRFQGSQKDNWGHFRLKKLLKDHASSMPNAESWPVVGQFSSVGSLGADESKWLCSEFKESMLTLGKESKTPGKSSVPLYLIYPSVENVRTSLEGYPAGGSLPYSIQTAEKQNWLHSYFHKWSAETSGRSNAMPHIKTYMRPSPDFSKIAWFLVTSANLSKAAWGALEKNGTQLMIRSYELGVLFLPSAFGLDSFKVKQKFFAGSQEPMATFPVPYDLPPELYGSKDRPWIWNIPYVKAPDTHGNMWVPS
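AlphaScreen read-out: signal falls as enzyme removes the 3' tyrosine-FITC from a 5'-biotinylated DNA oligo (15 nM, 5 min, RT). Enzyme was E. coli-made recombinant Tdp1 at 1 nM, exposed to compound for 15 min beforehand; beads 10 ug/ml, 10 min.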
DT40 TDP1 no CPT = qHTS for Inhibitors of human tyrosyl-DNA phosphodiesterase 1 (TDP1): qHTS in cells in absence of CPT. AID 686978, 2013. Potency, µM (titrated, usually from 46.2 µM), hits mostly inhibitors. DT40 Tdp1-/- hTDP1 cells, no CPT, ATP luminescence, 48 h. 420,000 compounds, 15% hits; further: nearly all actives have a fitted effect of over 55% in size
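Readout: luminescence from CellTiter-Glo after 30 min in the dark at RT. Cells: DT40 Tdp1-/- with stable hTDP1, 400/well. Exposure: compounds alone, ≥48 hr, 37 °C.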
TDP1 cell CPT = growth inhibition of DT40 Tdp1-/-;hTDP1 cells with camptothecin (screen for TDP1 inhibitors); chicken DT40 Tdp1-/-;hTDP1 cells + 20 nM CPT, ATP luminescence, 48 h; Potency, µM (highest dose often 46.2 µM), actives largely listed as inhibitors; 420,000 compounds, 12% hits; further: nearly all actives have a fitted effect of over 55% in size
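Cell growth measured by CellTiter-Glo luminescence after a minimum 48 h, 37 C compound exposure with 20 nM CPT in Tdp1-knockout DT40 cells stably expressing hTDP1, seeded 400/well; qHTS titration format.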
HepG2 tox = counter-screen for TGF-b inhibitors: cytotoxicity in HepG2 cells. HepG2 CAGA-GFP viability, ATP luminescence, 18 h. Potency, µM (titrated, usually from 46.1 µM), actives largely listed as cytotoxic. 410,000 compounds, 0.76% hits. AID 588856
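HepG2 CAGA-GFP cells (1000/well, DMEM with 1% FBS) received compound, then TGF-beta at 500 pg/mL final, and were incubated 18 hours at 37 degrees C. Viability was read by CellTiter-Glo luminescence. Media-only wells were set as complete cell-killing and DMSO as no toxicity.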
TGFb inhibitor = inhibitors of TGF-b signaling; HepG2 CAGA-GFP TGF-b/SMAD3 reporter, GFP fluorescence, 18 h; TGF-beta stimulated, 500 pg/mL final; 410,000 compounds, 1.2% hits; AID 588855; Potency, µM (highest dose often 46.1 µM), most hits filed as inhibitors; further: nearly all actives have a fitted effect of over 65% in size
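Smad-responsive CAGA-GFP expression was quantified in HEPG2 cells exposed to compounds and 500 pg/mL final TGF-beta for 18 h at 37 degrees C; unstimulated wells defined full inhibition.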
IL-1B inflam inh = inflammasome signaling inhibition, IL-1 beta readout; THP-1 LPS/ATP IL-1B secretion, AlphaLISA, 16 h; active compounds read low; activity change, % at 57.5 µM; 360,000 compounds, 4.7% hits; AID 743279; in the data active means activity change below about -50%; inconclusive means mostly about -30% to -49%
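THP-1 cells pretreated 1 hr with compounds (up to 57.5 uM final), then stimulated with LPS (250 ng/mL final) plus ATP (1.25 mM final); secreted IL-1B measured by AlphaLISA after 16 hr, decreased signal indicating inhibition.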
Hits are given with their value; - = inactive; ? = inconclusive; . = not tested or not shown; [ ] = dose if it differs, or a comment. Unless noted, the call rests on the fitted dose curve; in most records, active means well fitted curve in the direction sought with a large enough effect; inconclusive means small, poorly fitted or top-dose-only effect, or another doubt; inactive means no such curve, though single readings can be large; an effect the other way counts as inactive or inconclusive.

SMILES	TDP1 block	DT40 TDP1 no CPT	TDP1 cell CPT	HepG2 tox	TGFb inhibitor	IL-1B inflam inh
CC1=C(C(=O)OC(C)C)C(c2ccc3c(c2)OCO3)NC(=O)N1 (centres undefined)	-	-	-	-	-	-
O=C(Nc1ccccc1N1CCOCC1)c1ccc(F)c(S(=O)(=O)N2CCOCC2)c1	-	-	?	-	-	-
CNC(=O)c1cccc(NC(=O)C(C)c2ccc3cc(OC)ccc3c2)c1 (centres undefined)	.	?	?	-	-	-
Cc1cccc(NC(=S)NC2CCCC2)c1C	.	-	-	-	-	-
COc1ccc2nc(C)cc(Nc3ccc(C(=O)O)cc3)c2c1	.	-	-	-	-	-
CCN(C(=O)Nc1cn(CC(C)C)c(=O)c2ccccc12)c1cc(C)ccc1C	-	9.2µM	9.2µM	-	-	.
Cc1cccc(NC(=O)CN2CCN(C(=O)c3ccc(OCc4cn5ccccc5n4)cc3)CC2)c1C	45µM	9.2µM	18µM	-	-	?
COc1ccccc1C(c1nnnn1CCc1ccccc1)N1CCCCCC1 (centres undefined)	-	23.1µM	?	-	?	-
CC(NC(=O)COC(=O)c1ccccc1O)C1CC2CCC1C2 (centres undefined)	-	?	?	-	-	-
CC1(C(=O)NCc2ccc(F)c(F)c2)Cc2c(-c3cccc(C(F)(F)F)c3)ccnc2O1 (centres undefined)	.	16.4µM	16.4µM	-	?	-
COc1ccc(OC)c2sc(N3CCN(C(=O)c4ccc5ncsc5c4)CC3)nc12	-	-	-	-	-	-
CCN(C(=O)c1cc(Cl)ccc1OC)C1CCCCC1	-	23.1µM	?	-	-	-
Cn1c2c(c3ccccc31)CCN(CCCCN1CCN(c3ccccc3)CC1)C2=O	.	?	?	-	-	-61.5
CCc1ccc(NC(=O)CCn2c(=O)c3cccn3c3ccccc32)cc1	-	18.4µM	23.1µM	-	-	-
CCCCCn1c(=N)n(CC(O)COc2ccccc2OC)c2ccccc21 (centres undefined)	-	5.8µM	3.66µM	-	11.2µM	-58.8
C/C(=C(\CCOC(=O)c1ccccc1)SS/C(CCOC(=O)c1ccccc1)=C(/C)N(C=O)Cc1cnc(C)nc1N)N(C=O)Cc1cnc(C)nc1N	.	?	27µM	.	.	.
COC(=O)c1ccc(NC(=O)c2nc(S(=O)(=O)Cc3ccccc3F)ncc2Cl)cc1	.	0.89µM	0.71µM	13µM	6.3µM	.
O=C(Cn1cc[n+](Cc2ccccc2)c1)c1ccc([N+](=O)[O-])cc1	-	2.6µM	3.7µM	-	-	-72
COc1ccc(CN2CCCC(n3cc(C(=O)NC4CCCC4)nn3)C2)c(O)c1 (centres undefined)	.	-	?	.	.	.
Cc1ccccc1NC(=O)c1cccc(S(=O)(=O)Oc2ccc([N+](=O)[O-])cc2)c1	-	?	?	-	-	-58
Cc1csc(-c2cnn(-c3ccccc3)c2NC(=O)c2ccc(C(F)(F)F)cc2)n1	-	23µM	?	-	-	-
CC1CCCC(C)N1C(=O)c1cc(-c2ccc(Cl)c(Cl)c2)on1 (centres undefined)	-	?	18.4µM	-	-	-
Cc1ccc(S(=O)(=O)C(CNC(=O)C(C)C)c2cccs2)cc1 (centres undefined)	-	-	-	-	-	-
COc1ccc(-c2[nH]ncc2CN2CCOc3c(cc(-c4cccc(OC)n4)cc3OC)C2)cc1	.	-	-[9.04 µM]	.	.	.
CNC(=O)c1c(NC(=O)CCS(=O)(=O)c2ccc(C)cc2)sc2c1CCN(C(=O)OC)C2	-[0.505 µM]	?	?	-	-	?
C=CC[n+]1c(/C=C2\C=Cc3cc(C)ccc3N2CC)ccc2ccccc21	-	0.0731µM	0.184µM	14.1µM	3.98µM	-88.1
O=C(NCC(c1ccc2c(c1)OCO2)N1CCN(c2ccccc2)CC1)C(=O)Nc1cccc(F)c1 (centres undefined)	-	?	-	-	-	.
CCn1c(=O)cc(SCC(=O)Nc2ccc(C)cn2)c2ccccc21	-	29µM	?	-	?	?
CC(O)(c1cccc(F)c1)c1nc(-c2ccccc2)cs1 (centres undefined)	.	18µM	21µM	-	-	-
